Results on 30 molecules are retold here after PubChem BioAssay (Tox21).

A short description of experiment [1]: qHTS assay to identify small molecule agonists of the RXR signaling pathway - cell viability counter screen (AID 1159529). Further: series mostly up to about 77 µM; nearly all actives have a fitted effect of over 50% in size. The gist of the method:
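CellTiter-Glo luminescence gave viability in the wells also read for beta-lactamase. Cells (RXR-alpha-UAS-bla HEK 293T, 2% charcoal-stripped FBS medium) had 5 hr plating, then 16 hr compound exposure at 37 C; tetraoctyl ammonium bromide served as positive control.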
Background: qHTS replaces the single test concentration by a dilution series.

The nature of experiment [2]: qHTS assay to identify small molecule antagonists of the retinoid acid receptor (RAR) signaling pathway - cell viability counter screen (AID 1159551). Further: nearly all actives have a fitted effect of over 35% in size. The gist of the method:
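Following overnight attachment, C3RL4 reporter cells received DMSO-dissolved compounds and then retinol (1 uM final). Six hours later at 37 C, ATP content was measured by CellTiter-Glo luminescence.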

Experiment [3] can be described thus: qHTS assay to identify small molecule antagonists of the retinoic acid receptor (RAR) signaling pathway (AID 1159552; further: nearly all actives have a fitted effect of over 50% in size). In outline:
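Luminescent RARE reporter read-out in C3RL4 cells: 6 hr co-treatment at 37 C of test compounds with retinol at 1 uM final. Cells plated overnight beforehand; luciferase reagent incubated 30 min at room temperature before reading.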

The nature of experiment [4]: qHTS assay to identify small molecule agonists of the retinoic acid receptor (RAR) signaling pathway (AID 1159553). Further: potency means the concentration at half of the fitted maximal effect. The gist of the method:
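Cell line C3RL4, RARE luciferase reporter. Treatment: compounds in DMSO, 6 hr, 37 C, 5% CO2, after overnight plating. Detection: luminescence, 30 min RT after reagent.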

Records with an inconclusive call do not appear. A call without a number means that no potency is given here. Unmarked numbers belong to inactive results. Active and inactive are the calls of the source. The call rests on the fitted dose curve; in most records, active means well fitted curve in the direction sought with a large enough effect in the repeat runs; inconclusive means weak or mixed curves; inactive means no such curve, though single readings can be large; an effect the other way counts as inactive or inconclusive.

Consider `O=C(O)c1ccccc1[N+](=O)[O-]`, for which the Potency entry in experiment [1] and in experiment [4] was “inactive” throughout. In addition, the outcome in experiment [2] and in experiment [3] was inactive.

On to `N#CCCCC(C#N)CCC#N` (stereo not drawn), for which the Potency entry in experiment [1] and in experiment [4] was “inactive” throughout. Further, the result in experiment [2] and in experiment [3] was inactive.

Consider `CC1=C(C)C(=O)C(C(CCCCCC(=O)O)c2ccccc2)=C(C)C1=O` (stereo not drawn), for which the Potency entry in experiment [1] and in experiment [4] was “inactive” throughout. Further, the result in experiment [2] and in experiment [3] was inactive.

Consider `CC1(C)CC(O)CC(C)(C)N1[O]`, for which the Potency result in experiment [1] and in experiment [4] was “inactive” in each case. In addition, the outcome in experiment [2] and in experiment [3] was inactive.

On to `COC(=O)c1cc(Cl)ccc1[N+](=O)[O-]`, for which the Potency entry in experiment [1] and in experiment [4] was “inactive” each time. Further, the result in experiment [2] and in experiment [3] was inactive.

`Nc1ccc(-c2ccc(F)cc2)cc1`: in experiment [1], the Potency entry is “inactive”. Further, the call in experiment [2] and in experiment [3] was inactive.

For the molecule `C(/C=C/C=C/Nc1ccccc1)=Nc1ccccc1`, the Potency result in experiment [1] and in experiment [4] was “inactive” in each case. Also, the call in experiment [2] and in experiment [3] was inactive.

As for `CCCCCCCCCCCC(=O)OCC`, the Potency result in experiment [1] and in experiment [4] was “inactive” throughout. Further, the result in experiment [2] and in experiment [3] was inactive.

Turning to `CCOc1cc(OCC)c(C(C)=O)cc1OCC`, the Potency result in experiment [1] and in experiment [4] was “inactive” each time. For the same molecule, the molecule was called inactive in experiment [2] and in experiment [3].

In the case of `CCCCCCCCCCCCSCCOCCO`, the Potency entry in experiment [1] and in experiment [4] was “inactive” each time. Moreover, the molecule was classed as inactive in experiment [2] and in experiment [3].

For the molecule `O=C1c2ccccc2C(=O)C1c1ccc2ccccc2n1`, in experiment [1], the Potency result was “inactive”. In addition, the result in experiment [2] and in experiment [3] was inactive. The Potency in experiment [4] was 0.108 µM (active).

As to `N#Cc1ccc(CC(=O)c2cccc(C(F)(F)F)c2)cc1`, the Potency entry in experiment [1] and in experiment [4] was “inactive” in each case. Besides, the molecule was classed as inactive in experiment [2] and in experiment [3].

With `CCCC(=O)OCCC(C)C`, the Potency entry in experiment [1] and in experiment [4] was “inactive” throughout. The outcome in experiment [2] and in experiment [3] was inactive.

In the case of `Cc1cc(C)n(CO)n1`, the Potency result in experiment [1] and in experiment [4] was “inactive” throughout. Also, the molecule was classed as inactive in experiment [2] and in experiment [3].

For the molecule `C1=COCCC1`, the Potency entry in experiment [1] and in experiment [4] was “inactive” throughout. In addition, the molecule was classed as inactive in experiment [2] and in experiment [3].

As to `O=[N+]([O-])c1ccc(Cl)cc1Cl`, the Potency entry in experiment [1] and in experiment [4] was “inactive” throughout. In addition, the call in experiment [2] and in experiment [3] was inactive.

Turning to `CC(C)(C)c1ccc(CCC=O)cc1`, the Potency entry in experiment [1] and in experiment [4] was “inactive” in each case. Also, the result in experiment [2] and in experiment [3] was inactive.

With `CCCCCCCCCC(C)C=O` (stereo not drawn), the Potency entry in experiment [1] is “inactive”. Moreover, the molecule was called inactive in experiment [2] and in experiment [3].

Take `Cc1c(-c2cccnc2)c2ccccc2n1CCCCC(=O)O`: in experiment [1], the Potency result is “inactive”. Also, the molecule was called inactive in experiment [2] and in experiment [3]. In addition, the Potency in experiment [4] was 43.3 µM (active).

In the case of `Cc1ccccc1CCO`, the Potency entry in experiment [1] and in experiment [4] was “inactive” in each case. The molecule was classed as inactive in experiment [2] and in experiment [3].

Regarding `OCC(O)c1ccccc1` (stereo not drawn), the Potency entry in experiment [1] and in experiment [4] was “inactive” in each case. The molecule was called inactive in experiment [2] and in experiment [3].

In the case of `CCCCCCCCC(=O)OCC(C)OC(=O)CCCCCCCC` (stereo not drawn), the Potency entry in experiment [1] and in experiment [4] was “inactive” in each case. The result in experiment [2] and in experiment [3] was inactive.

On to `N#C[C@@H]1CC(F)(F)CN1C(=O)CNC1CC2CCC(C1)N2c1ncccn1` (stereo partly drawn), for which the Potency result in experiment [1] and in experiment [4] was “inactive” each time. Also, the outcome in experiment [2] and in experiment [3] was inactive.

For `CC(=O)Nc1cccc(N)c1`, the Potency result in experiment [1] and in experiment [4] was “inactive” throughout. The molecule was classed as inactive in experiment [2] and in experiment [3].

`Cc1ccc2ccccc2c1[N+](=O)[O-]`: the Potency result in experiment [1] and in experiment [4] was “inactive” each time. Moreover, the result in experiment [2] and in experiment [3] was inactive.

For the molecule `CC(=O)Nc1ccn(C2COC(COC(=O)c3ccccc3)O2)c(=O)n1` (stereo not drawn), the Potency result in experiment [1] and in experiment [4] was “inactive” each time. Also, the outcome in experiment [2] and in experiment [3] was inactive.

With `O=C(O)c1ccc(O)c(O)c1`, the Potency entry in experiment [1] and in experiment [4] was “inactive” throughout. Further, the molecule was called inactive in experiment [2] and in experiment [3].

For `O=C(O)CCc1nc2ccccc2[nH]1`, the Potency entry in experiment [1] and in experiment [4] was “inactive” in each case. The outcome in experiment [2] and in experiment [3] was inactive.

With `COC(=O)/C=C/C(C)=C\C=C\C(C)=C\C=C\C=C(C)\C=C\C=C(C)\C=C\C(=O)O`, the Potency entry in experiment [1] is “inactive”. Besides, the call in experiment [2] and in experiment [3] was inactive. The Potency in experiment [4] is 61.1 µM (active).

In the case of `O=C(C1CCCCC1)N1CC(=O)N2CCCc3ccccc3C2C1` (stereo not drawn), the Potency entry in experiment [1] and in experiment [4] was “inactive” each time. Besides, the result in experiment [2] and in experiment [3] was inactive.
